# Source: PubChem BioAssay (NCATS)
# Inconclusive results are not listed. Activity calls are given as the source filed them. Calls come from the whole dose curve; as a rule, active = well fitted inhibition curve with a large enough effect in the repeat runs; inconclusive = weak or mixed curves; inactive = no such curve, though single readings can be large or run the other way.
# Biological target: Cytochrome P450 2C9 (Homo sapiens) (UniProt P11712)
# Assay: Cytochrome P450 family 2 subfamily C member 9 (CYP2C9) small molecule antagonists: luciferase biochemical (cell-free) qHTS assay (AID 1645842); note: nearly all actives have a fitted effect of over 55% in size
# Settings: P450-Glo CYP2C9 enzyme assay, luciferin luminescence; series mostly up to 57.4 µM
# Outline: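 P450-Glo CYP2C9 system: proluciferin substrate with enzyme in mix containing 0.4% BSA, 10 min at room temperature, then NADPH regeneration solution added and incubated 1 h at 37C. Detection reagent stopped reaction; luminescence read after 20 min as RLU.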
# Potency is the fitted concentration of half-maximal effect.
# Cytochrome P450 2C9 (Homo sapiens), sequence (P11712 whole entry, looked up): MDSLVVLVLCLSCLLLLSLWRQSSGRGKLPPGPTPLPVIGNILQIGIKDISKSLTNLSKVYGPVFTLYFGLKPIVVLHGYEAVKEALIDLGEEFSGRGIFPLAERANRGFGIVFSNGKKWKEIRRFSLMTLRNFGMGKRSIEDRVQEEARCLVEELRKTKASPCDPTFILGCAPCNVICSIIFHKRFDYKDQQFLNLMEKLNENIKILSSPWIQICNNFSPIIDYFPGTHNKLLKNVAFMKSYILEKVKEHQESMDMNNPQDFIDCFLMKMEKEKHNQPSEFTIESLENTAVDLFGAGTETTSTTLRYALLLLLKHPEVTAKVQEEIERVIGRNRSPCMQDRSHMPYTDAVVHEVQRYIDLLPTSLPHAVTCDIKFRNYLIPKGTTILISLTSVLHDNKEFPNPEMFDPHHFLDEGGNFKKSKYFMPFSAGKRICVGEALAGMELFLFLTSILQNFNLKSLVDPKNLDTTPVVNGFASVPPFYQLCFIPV
row,SMILES,Potency
1,O=C(Nc1ccccc1)c1ccc(Nc2nnc(-c3ccc(O)cc3)c3ccccc23)cc1,6.01 µM (active)
2,CCO[C@H]1CN(C2CCC(O)(c3ccc4c(c3)OCO4)CC2)C[C@@H]1NC(=O)CNC(=O)c1cccc(C(F)(F)F)c1 (some centres undefined),12 µM (active)
3,CCOc1ccc(S(=O)(=O)N2CCCCCC2)c2ccccc12,7.56 µM (active)
4,N#Cc1cc(-c2ccnc(Nc3ccc(N4CCOCC4)cc3)n2)ccc1OC1CCOCC1,2.13 µM (active)
5,Nc1nccc(-c2c(-c3ccc(F)cc3)ncn2C2CCCCC2)n1,16.9 µM (active)
6,CCc1ccc(-c2nc(CSCC(=O)NCCc3ccccc3)c(C)o2)cc1,8.49 µM (active)
7,CC(C)(C)OC(=O)c1ncn2c1C(C)(C)Nc1ccccc1-2,10.7 µM (active)
8,Oc1cccc(C2NC(=S)Nc3cccc(F)c32)c1 (centres undefined),15.1 µM (active)
9,Cc1[nH]c(/C=C2\C(=O)Nc3cc(-c4ccccc4)ccc32)c(C)c1CCC(=O)O,12 µM (active)
10,CC(C)S(=O)(=O)c1ccc2nccc(Nc3ccc4scnc4c3)c2c1,6.74 µM (active)
11,CC(C)c1ccc(-c2cc(=O)c3ccccc3o2)cc1,5.35 µM (active)
12,COCCN(C(=O)c1cc(OC)c(OC)c(OC)c1)c1nc(-c2ccccc2)cs1,4.77 µM (active)
13,CN(C)[C@@H]1CCc2[nH]c3ccc(NC(=O)c4ccc(F)cc4)cc3c2C1,inactive
14,COc1cccc(OCCCN)c1-c1cc(Nc2cnc(C#N)cn2)n[nH]1,inactive
15,Cc1c(NC(=O)c2cc3c(s2)CCCC3)cccc1-c1cn(C)c(=O)c(Nc2ccc(C3C(=O)N(C)CCN3C)cc2)n1 (centres undefined),1.2 µM (active)
16,COCC(=O)NC/C=C/c1ccc2ncnc(Nc3ccc(Oc4ccc(C)nc4)c(C)c3)c2c1,8.49 µM (active)
17,COc1ccc(OC)c(-c2ccc(NC(=O)c3ccncc3F)cc2)c1,1.51 µM (active)
18,O=c1cc(N2CCN(c3cccc(C(F)(F)F)c3)CC2)[nH]c(=O)n1C1CCCCC1,3.01 µM (active)
19,COc1cc2ncnc(Oc3ccc(CC(=O)Nc4cnn(C(C)C)c4)cc3)c2cc1OC,13.5 µM (active)
20,CN(C)C(=O)Nc1cccc(-c2ccc(N(C)C)cc2)c1,23.9 µM (active)

row,SMILES,Potency
1,CC(C)[C@@H](c1ccc(C(F)(F)F)cc1CN(Cc1cc(C(F)(F)F)cc(C(F)(F)F)c1)c1nnn(C)n1)N1CCC(C(=O)O)CC1,15.1 µM (active)
2,COc1cc(-c2cn(C3CCc4c(F)cccc4N(CC(F)(F)F)C3=O)nn2)ccc1-n1cnc(C)c1 (centres undefined),12 µM (active)
3,COc1cc(F)c(C(C)C)cc1-c1ccc(C(F)(F)F)cc1CN1C(=O)OC(c2cc(C(F)(F)F)cc(C(F)(F)F)c2)C1C (centres undefined),inactive
4,CCCc1cc(C)n(C)c(=O)c1CN(C)C(=O)c1cc(-c2ccc(N3CCN(C(C)C)CC3)nc2)cc2c1cnn2C(C)C,0.601 µM (active)
5,O=C(Nc1ccc(C(O)(C(F)(F)F)C(F)(F)F)cc1)c1ccc(C(F)(F)F)cc1,10.7 µM (active)
6,COc1cc2c(Nc3cc(F)c(Cl)c(Cl)c3)ncnc2cc1OCC1CCCN(C)CCC1,19 µM (active)
7,N#Cc1ccc2ncnc(NCCc3ccccc3)c2c1,26.8 µM (active)
8,Nc1cccc(CNC(=O)c2ccc(Oc3ccc(OCc4cccc(F)c4)cc3)nc2)c1,9.52 µM (active)
9,COc1ccc(-c2csc(NC(=O)[C@H]3CCCCN3S(=O)(=O)c3ccc(C)cc3)n2)cc1,2.13 µM (active)
10,NCCOc1cc(C(=O)Nc2cc(OCCN)c3ccccc3n2)nc(C(=O)Nc2cc(OCCN)c3ccccc3n2)c1,inactive
11,O=C(NCc1ccc(OC(F)(F)F)cc1)C1c2c(F)cccc2C(=O)N1CCc1ccccn1 (centres undefined),3.79 µM (active)
12,COc1ccc2nc(-c3cc(OC)c(OC)c(OC)c3)cc(C(=O)NCC(=O)Nc3ccc(C(C)=O)cc3)c2c1,7.56 µM (active)
13,CC(C)NC(=O)COc1cccc(-c2nc(Nc3ccc4[nH]ncc4c3)c3ccccc3n2)c1,0.19 µM (active)
14,CC(=O)N1CCN(CCOc2ccc(C3CCN(C4=Nn5c(nnc5C(F)(F)F)CC4)CC3)cc2)CC1,12 µM (active)
15,Nc1ncnc2c1c(-c1ccc(Oc3ccccc3)cc1)nn2[C@@H]1CCCNC1,inactive
16,O=S(=O)(Cc1ccccc1)Nc1ccc(-c2ccc3c(cnn3-c3ccc(F)cc3)c2)c(C(F)(F)F)c1,6.01 µM (active)
17,CCN(c1cc(-c2ccc(CN3CCOCC3)cc2)cc(C(=O)NCc2c(C)cc(C)[nH]c2=O)c1C)C1CCOCC1,3.38 µM (active)
18,CN(C)C(=O)Nc1cc(-c2ccccc2)ccc1N(C)C,15.1 µM (active)
19,CCOc1cccc(NC(=O)c2ccc(N3CCCC3)c(C(F)(F)F)c2)c1,inactive
